The record followed here is ChEMBL document CHEMBL1961873, “Compounds: GSK PKIS; Assays: Nanosyn kinase panel” (2012).

The target in assay [1] is Homeodomain-interacting protein kinase 1 (Homo sapiens) (UniProt Q86Z02). To be noted: at 0.1 µM.
The target is the same in assay [2]. To be noted: at 1 µM.
Assay [3] deals with T1, Homeodomain-interacting protein kinase 4 (Homo sapiens) (UniProt Q8NE63).
T1 sequence (whole entry): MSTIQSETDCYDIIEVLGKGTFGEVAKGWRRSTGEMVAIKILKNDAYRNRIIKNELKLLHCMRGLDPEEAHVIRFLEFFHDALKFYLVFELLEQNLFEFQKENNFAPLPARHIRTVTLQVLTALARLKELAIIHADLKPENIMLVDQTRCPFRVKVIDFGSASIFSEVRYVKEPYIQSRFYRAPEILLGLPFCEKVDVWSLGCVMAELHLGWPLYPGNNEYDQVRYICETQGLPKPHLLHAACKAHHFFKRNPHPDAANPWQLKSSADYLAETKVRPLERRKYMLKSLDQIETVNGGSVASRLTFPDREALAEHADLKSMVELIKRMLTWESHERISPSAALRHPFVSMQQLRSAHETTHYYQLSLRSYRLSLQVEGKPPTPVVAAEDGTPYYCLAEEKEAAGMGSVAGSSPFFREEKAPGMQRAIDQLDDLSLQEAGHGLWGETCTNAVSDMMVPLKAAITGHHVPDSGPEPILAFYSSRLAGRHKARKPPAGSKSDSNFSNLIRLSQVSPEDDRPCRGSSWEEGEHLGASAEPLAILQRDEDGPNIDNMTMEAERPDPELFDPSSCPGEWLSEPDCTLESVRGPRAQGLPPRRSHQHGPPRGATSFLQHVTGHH
The note with it: at 0.1 µM.

Assay [4] has as its target T1, Homeodomain-interacting protein kinase 4 (Homo sapiens). To be noted: at 1 µM.
Assay [5] has as its target Mitogen-activated protein kinase 9 (Homo sapiens) (UniProt P45984). To be noted: at 0.1 µM.
The target is the same in assay [6]. To be noted: at 1 µM.
Assay [7] addresses Mitogen-activated protein kinase 1 (Homo sapiens) (UniProt P28482). The note with it: at 0.1 µM.
The target is the same in assay [8]. The note with it: at 1 µM.
The target of assay [9] is Mitogen-activated protein kinase 3 (Homo sapiens) (UniProt P27361). The note with it: at 0.1 µM.
Sequence of Mitogen-activated protein kinase 3 (Homo sapiens) (P27361 whole entry): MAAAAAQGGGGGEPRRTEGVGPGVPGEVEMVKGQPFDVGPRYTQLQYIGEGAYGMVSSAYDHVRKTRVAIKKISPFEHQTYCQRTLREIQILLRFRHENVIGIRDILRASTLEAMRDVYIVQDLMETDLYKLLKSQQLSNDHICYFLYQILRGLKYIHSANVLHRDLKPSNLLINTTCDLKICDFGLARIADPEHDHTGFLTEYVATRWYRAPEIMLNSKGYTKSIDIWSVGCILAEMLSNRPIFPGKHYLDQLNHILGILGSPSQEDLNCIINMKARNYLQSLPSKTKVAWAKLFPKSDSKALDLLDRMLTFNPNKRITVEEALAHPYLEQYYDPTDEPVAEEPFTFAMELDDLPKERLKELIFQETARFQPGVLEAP
The target is the same in assay [10]. To be noted: at 1 µM.
In assay [11] the target is SRSF protein kinase 3 (Homo sapiens) (UniProt Q9UPE1). To be noted: at 0.1 µM.
Sequence of SRSF protein kinase 3 (Homo sapiens) (Q9UPE1 whole entry): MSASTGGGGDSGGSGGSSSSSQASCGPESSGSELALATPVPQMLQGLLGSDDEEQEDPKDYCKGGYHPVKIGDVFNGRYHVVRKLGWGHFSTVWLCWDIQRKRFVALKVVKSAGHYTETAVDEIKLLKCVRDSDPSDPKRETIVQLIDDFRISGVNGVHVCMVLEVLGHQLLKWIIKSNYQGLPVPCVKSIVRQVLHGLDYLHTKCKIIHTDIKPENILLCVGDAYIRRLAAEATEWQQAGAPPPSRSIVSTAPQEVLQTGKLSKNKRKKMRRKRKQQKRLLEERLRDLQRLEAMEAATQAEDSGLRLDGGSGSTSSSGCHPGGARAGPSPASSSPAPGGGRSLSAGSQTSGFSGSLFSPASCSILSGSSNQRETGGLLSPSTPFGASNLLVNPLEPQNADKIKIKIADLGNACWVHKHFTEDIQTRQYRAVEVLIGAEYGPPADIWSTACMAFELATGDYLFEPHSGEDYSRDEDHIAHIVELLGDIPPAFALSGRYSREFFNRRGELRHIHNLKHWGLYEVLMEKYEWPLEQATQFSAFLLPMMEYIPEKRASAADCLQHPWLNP
For assay [12] the target is unchanged. The note with it: at 1 µM.
In assay [13] the target is Mitogen-activated protein kinase 14 (Homo sapiens) (UniProt Q16539). To be noted: at 0.1 µM.
Sequence of Mitogen-activated protein kinase 14 (Homo sapiens) (Q16539 whole entry): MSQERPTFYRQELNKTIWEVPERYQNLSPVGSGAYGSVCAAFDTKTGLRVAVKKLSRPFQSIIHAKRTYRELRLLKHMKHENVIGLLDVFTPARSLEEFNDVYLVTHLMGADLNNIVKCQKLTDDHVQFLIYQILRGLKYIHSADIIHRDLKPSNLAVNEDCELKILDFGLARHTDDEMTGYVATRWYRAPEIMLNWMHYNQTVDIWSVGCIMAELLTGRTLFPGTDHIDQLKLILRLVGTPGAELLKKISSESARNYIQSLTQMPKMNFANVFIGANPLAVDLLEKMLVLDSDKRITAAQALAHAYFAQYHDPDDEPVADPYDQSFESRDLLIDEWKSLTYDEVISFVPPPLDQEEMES
Assay [14] has the same target. The note with it: at 1 µM.
Assay [15] addresses Mitogen-activated protein kinase 11 (Homo sapiens) (UniProt Q15759). To be noted: at 0.1 µM.
The target is the same in assay [16]. The note with it: at 1 µM.
For assay [17], the target named is T2, Mitogen-activated protein kinase 13 (Homo sapiens) (UniProt O15264).
T2 sequence (whole entry): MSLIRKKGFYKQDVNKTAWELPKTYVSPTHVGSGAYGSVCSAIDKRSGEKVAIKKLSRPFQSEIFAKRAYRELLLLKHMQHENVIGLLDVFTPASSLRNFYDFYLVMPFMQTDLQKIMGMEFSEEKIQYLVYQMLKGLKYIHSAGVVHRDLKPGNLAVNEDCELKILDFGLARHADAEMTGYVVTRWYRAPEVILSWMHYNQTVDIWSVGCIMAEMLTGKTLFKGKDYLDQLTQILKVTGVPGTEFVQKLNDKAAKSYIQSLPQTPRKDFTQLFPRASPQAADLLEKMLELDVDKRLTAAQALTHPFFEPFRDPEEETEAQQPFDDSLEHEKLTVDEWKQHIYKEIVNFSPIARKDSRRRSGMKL
The note with it: at 0.1 µM.

The target in assay [18] is T2, Mitogen-activated protein kinase 13 (Homo sapiens). The note with it: at 1 µM.
The target in assay [19] is T3, Mitogen-activated protein kinase 12 (Homo sapiens) (UniProt P53778).
T3 sequence (whole entry): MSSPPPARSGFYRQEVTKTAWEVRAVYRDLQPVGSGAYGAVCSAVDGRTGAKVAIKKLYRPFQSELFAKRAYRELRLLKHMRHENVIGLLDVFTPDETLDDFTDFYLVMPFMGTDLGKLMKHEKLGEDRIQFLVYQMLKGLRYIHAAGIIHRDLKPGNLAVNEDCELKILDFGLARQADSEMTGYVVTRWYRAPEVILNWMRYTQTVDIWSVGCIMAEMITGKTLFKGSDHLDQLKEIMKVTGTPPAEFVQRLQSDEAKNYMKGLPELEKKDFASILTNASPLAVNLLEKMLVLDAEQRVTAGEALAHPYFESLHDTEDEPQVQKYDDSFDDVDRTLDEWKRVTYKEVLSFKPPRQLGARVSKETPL
To be noted: at 0.1 µM.

Assay [20] concerns the target Glycogen synthase kinase-3 beta (Homo sapiens) (UniProt P49841). The note with it: at 1 µM.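 Further: reported values are mean percent inhibition of GSK3B.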

The structures appear in SMILES notation.

Sequence of Homeodomain-interacting protein kinase 1 (Homo sapiens) (Q86Z02 whole entry, looked up): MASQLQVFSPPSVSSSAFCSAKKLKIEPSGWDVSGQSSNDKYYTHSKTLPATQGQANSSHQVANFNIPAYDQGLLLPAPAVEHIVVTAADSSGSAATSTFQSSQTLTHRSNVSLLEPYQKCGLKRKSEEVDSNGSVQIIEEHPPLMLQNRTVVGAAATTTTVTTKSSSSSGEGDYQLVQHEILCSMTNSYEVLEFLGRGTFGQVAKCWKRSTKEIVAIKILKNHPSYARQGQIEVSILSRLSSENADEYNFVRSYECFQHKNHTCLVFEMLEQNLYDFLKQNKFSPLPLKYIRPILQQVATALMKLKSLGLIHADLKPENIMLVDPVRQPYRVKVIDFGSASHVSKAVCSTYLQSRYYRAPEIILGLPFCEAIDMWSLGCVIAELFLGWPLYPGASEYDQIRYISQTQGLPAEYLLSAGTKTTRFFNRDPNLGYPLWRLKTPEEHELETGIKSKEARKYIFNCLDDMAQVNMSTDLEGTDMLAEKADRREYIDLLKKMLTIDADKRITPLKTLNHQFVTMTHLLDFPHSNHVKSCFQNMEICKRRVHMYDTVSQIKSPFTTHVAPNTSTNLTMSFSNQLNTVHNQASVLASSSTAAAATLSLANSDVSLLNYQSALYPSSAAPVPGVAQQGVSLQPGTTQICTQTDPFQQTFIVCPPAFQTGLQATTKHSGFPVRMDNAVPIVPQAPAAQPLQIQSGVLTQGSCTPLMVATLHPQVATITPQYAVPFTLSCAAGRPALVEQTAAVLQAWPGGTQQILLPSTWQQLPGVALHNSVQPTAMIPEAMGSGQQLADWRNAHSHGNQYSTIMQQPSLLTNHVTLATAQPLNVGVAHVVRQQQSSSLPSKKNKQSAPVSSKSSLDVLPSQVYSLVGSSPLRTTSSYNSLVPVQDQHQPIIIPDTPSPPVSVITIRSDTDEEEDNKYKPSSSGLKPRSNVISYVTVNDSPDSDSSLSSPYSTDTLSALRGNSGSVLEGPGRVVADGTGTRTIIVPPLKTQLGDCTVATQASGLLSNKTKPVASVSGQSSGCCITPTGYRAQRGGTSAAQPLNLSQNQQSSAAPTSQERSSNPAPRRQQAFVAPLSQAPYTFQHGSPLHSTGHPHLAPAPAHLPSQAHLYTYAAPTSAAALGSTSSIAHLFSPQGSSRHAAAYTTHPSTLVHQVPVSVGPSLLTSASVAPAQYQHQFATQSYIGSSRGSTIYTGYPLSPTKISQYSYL
Sequence of Mitogen-activated protein kinase 1 (Homo sapiens) (P28482 whole entry): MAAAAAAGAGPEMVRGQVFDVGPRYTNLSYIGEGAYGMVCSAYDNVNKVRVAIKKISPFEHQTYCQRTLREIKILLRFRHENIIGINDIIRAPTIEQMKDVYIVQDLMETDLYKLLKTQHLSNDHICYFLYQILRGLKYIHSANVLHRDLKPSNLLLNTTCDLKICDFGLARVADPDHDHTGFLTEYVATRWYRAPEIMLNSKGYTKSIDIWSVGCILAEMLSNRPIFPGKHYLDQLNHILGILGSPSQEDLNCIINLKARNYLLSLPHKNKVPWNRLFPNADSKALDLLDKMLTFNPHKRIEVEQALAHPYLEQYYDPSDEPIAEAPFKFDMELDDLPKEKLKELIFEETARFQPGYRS
Sequence of Glycogen synthase kinase-3 beta (Homo sapiens) (P49841 whole entry, looked up): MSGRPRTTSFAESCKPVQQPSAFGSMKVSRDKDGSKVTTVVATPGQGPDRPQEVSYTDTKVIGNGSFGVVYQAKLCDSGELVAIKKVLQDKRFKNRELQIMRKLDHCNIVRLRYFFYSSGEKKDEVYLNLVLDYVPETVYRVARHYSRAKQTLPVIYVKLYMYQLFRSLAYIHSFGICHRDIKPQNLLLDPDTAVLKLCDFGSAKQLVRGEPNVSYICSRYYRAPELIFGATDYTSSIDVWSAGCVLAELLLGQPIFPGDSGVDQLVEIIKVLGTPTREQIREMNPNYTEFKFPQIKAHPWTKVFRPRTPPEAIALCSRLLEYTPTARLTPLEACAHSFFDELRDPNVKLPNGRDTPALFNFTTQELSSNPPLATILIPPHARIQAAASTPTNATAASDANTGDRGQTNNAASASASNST
Sequence of Mitogen-activated protein kinase 11 (Homo sapiens) (Q15759 whole entry): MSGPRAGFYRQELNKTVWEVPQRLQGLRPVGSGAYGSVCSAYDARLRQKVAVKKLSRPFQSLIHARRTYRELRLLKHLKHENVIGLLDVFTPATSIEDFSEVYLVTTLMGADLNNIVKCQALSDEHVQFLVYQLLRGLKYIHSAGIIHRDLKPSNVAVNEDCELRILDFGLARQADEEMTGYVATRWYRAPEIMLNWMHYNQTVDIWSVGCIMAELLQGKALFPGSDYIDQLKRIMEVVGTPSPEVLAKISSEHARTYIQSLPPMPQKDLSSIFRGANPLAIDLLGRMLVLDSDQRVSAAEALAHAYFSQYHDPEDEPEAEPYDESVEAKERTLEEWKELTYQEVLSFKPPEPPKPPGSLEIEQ
Sequence of Mitogen-activated protein kinase 9 (Homo sapiens) (P45984 whole entry, looked up): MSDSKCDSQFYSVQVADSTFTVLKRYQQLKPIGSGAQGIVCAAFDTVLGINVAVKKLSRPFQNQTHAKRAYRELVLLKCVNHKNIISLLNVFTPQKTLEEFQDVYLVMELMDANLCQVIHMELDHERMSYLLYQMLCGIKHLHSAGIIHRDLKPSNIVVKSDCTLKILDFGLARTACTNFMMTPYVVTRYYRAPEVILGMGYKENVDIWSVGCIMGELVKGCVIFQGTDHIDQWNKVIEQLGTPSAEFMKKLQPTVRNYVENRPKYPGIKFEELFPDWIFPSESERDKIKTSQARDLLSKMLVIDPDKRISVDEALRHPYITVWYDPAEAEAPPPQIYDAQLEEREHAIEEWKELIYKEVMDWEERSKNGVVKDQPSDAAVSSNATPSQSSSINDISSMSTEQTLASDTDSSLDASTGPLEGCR

With `CN1CCC(C(=O)Nc2n[nH]c3nnc(-c4ccccc4)cc23)CC1`, the inhibition in assay [1] stood at 3.96%; in assay [2] it was 9.2%; in assay [3] it was 0.93%; in assay [4], 4.44%; in assay [5], 4.37%; in assay [6], 5.52%. Further, the inhibition was 7.18% in [7]; 5.71% in assay [8]; 5.71% in [9]; 7.39% in assay [10]; -1.72% in assay [11]; -1.01% in assay [12]. The inhibition amounted to 2.08% in assay [13]; 5.41% in assay [14]; 5.95% in assay [15]; 5.33% in assay [16]; 1.73% in [17]; 5.59% in assay [18]. Besides, the inhibition in assay [19] turned out to be 3.05%.

On to `COc1cc2ncn(-c3cc(O[C@H](C)c4ccccc4Cl)c(C(N)=O)s3)c2cc1OC`, for which the inhibition turned out to be 23% in assay [20]; 3.82% in [1]; 12.1% in assay [2]; 11.2% in assay [3]; 30.2% in [4]; 2.72% in [5]. Further, the inhibition in assay [6] was 3.88%; in [7], 5.57%; in assay [8], 4.8%; in assay [9], 2.92%; in assay [10] it was 4.54%; in assay [11], -0.2%. Further, the inhibition in assay [12] turned out to be 8.42%; in assay [13] it was 5.73%; in assay [14] it was 6.35%; in assay [15], 3.71%; in assay [16] it was 4.9%; in [17] it was 2.38%. Further, the inhibition came out at 3.77% in assay [18] and 2.99% in assay [19].

Take `NS(=O)(=O)c1ccc(N/N=C2\C(=O)Nc3ccc(C(=O)NCCc4c[nH]cn4)cc32)cc1`: the inhibition in assay [20] is 86.6%; in [1] it was 9.13%; in assay [2], 48.9%; in [3] it was 3.77%; in [4] it was 20.2%; in assay [5] it was 3.56%. Besides, the inhibition came out at 9.28% in assay [6]; 1.92% in assay [7]; 17.6% in [8]; 5.33% in assay [9]; 7.89% in [10]; 1.31% in assay [11]. The inhibition was -0.05% in assay [12]; 5.71% in assay [13]; 8.13% in [14]; 3.37% in assay [15]; 6.34% in assay [16]; -1.15% in assay [17]. Besides, the values for the inhibition in assay [18] and in assay [19] were 4.35% and 4.17%, respectively.

Consider `[O-][S+]1CCN(Cc2ccc(-c3ccc4ncnc(Nc5ccc(OCc6ccccc6)c(F)c5)c4c3)o2)CC1`, for which the inhibition in assay [20] was 1.56%; in assay [1], -3.01%; in [2] it was 2.83%; in assay [3], 1.06%; in [4], 5.51%; in [5], 4.53%. The inhibition in [6] was 4.55%; in [7], 0.52%; in [8] it was 2.92%; in assay [9] it was 1.89%; in assay [10] it was -0.07%; in [11], -1.09%. The inhibition is -1.23% in [12]; 1.59% in assay [13]; 8.77% in assay [14]; 3.66% in assay [15]; 6.24% in assay [16]; -1.08% in assay [17]. Also, the figures for the inhibition in [18] and in [19] were 3.34% and 0.27%, respectively.

For `CCCN1CCC=C(c2ccc(Nc3nc(Nc4ccccc4C(N)=O)c4cc[nH]c4n3)c(C)c2)C1`, the inhibition is 17.1% in assay [20]; 16.3% in [1]; 59.6% in assay [2]; 15.1% in [3]; 56.5% in assay [4]; 46.5% in assay [5]. Also, the inhibition in assay [6] is 84.9%; in assay [7], 6.87%; in assay [8], 29.5%; in assay [9], 6.39%; in assay [10] it was 11.3%; in assay [11], 4.11%. The inhibition in assay [12] is 12.7%; in assay [13] it was 4.64%; in assay [14], 7.87%; in assay [15] it was 2.75%; in assay [16] it was 7.8%; in assay [17], 4.35%. Besides, the inhibition in assay [18] is 8.15%; in assay [19], 3.52%.

Consider `COc1cc2c(cc1Nc1nc(N3CCc4ccccc43)c3cc[nH]c3n1)N(C(=O)CN(C)C)CC2`, for which the inhibition in assay [20] was 0.72%; in assay [1] it was -1.15%; in assay [2] it was 2.7%; in assay [3], 1.42%; in [4], 2.99%; in assay [5], 1.11%. Also, the inhibition in assay [6] was 1.82%; in [7] it was 0.85%; in assay [8], 2.12%; in assay [9], 2.89%; in assay [10], 1.51%; in assay [11], 0.87%. In addition, the inhibition in assay [12] is 1.46%; in assay [13] it was 3.41%; in [14], 3.7%; in [15] it was 2.84%; in assay [16] it was 1.85%; in assay [17], 0.4%. In addition, the inhibition in [18] stood at 2.2%; in assay [19], 0.57%.

`O=C1NC(=O)C(c2ccc(Cl)cc2)=C1Nc1ccc(Cl)c(C(=O)O)c1`: the inhibition in assay [1] turned out to be 2.13%; in assay [2], 4.29%; in [3], 1.76%; in assay [4] it was 1.98%; in assay [5] it was 0.98%; in assay [6] it was 5.72%. Further, the inhibition in assay [8] was -5.59%; in assay [9], -1.99%; in assay [10], 0%; in assay [11] it was 0.85%; in assay [12], 1.51%; in assay [13] it was 0.32%. Besides, the inhibition in assay [14] is -0.58%; in assay [15], -1.36%; in assay [16], -1.39%; in [17], -5.51%; in [18], -3.8%; in assay [19], -2.36%.

By inhibition is commonly meant the relative decrease from the control value, in per cent.
